Data taken from PubChem BioAssay AID1159580 (chemical genetic matrix, 2015).
The whole screen tested about 5,500 compounds, of which about 2,000 (36%) were called active. Not shown: some 18% with an inconclusive outcome. Rule as the data show it: active = normalized growth mostly below about 0.91 (no sharp cut-off); inconclusive = no clear call, values can overlap the other calls; inactive = mostly above about 0.92. The list shows a part of the results.

Assay: chemical genetic growth profiling, strain panel (AID 1159580);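 also: tested at 20 µM; growth read once vehicle control cultures reached saturation at 30 °C; 1 = growth at the plate median or of vehicle wells; lower values mean less growth of the strain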
Conditions: S. cerevisiae deletion strains, growth OD

Measured: normalized growth

COc1ccc(-c2cc(=O)c3c(O)cc(O)c(-c4cc(-c5cc(=O)c6c(O)cc(O)cc6o5)ccc4OC)c3o2)cc1
inactive: locus YAL021C, strain ccr4, hits give low values 1 | locus YAL026C, strain drs2, hits give low values 1.01 | locus YAL030W, strain snc1, hits give low values 0.997 | locus YBL061C, strain skt5, hits give low values 1.01 | locus YBR009C, strain hhf1, hits give low values 1.01 | locus YBR021W, strain FUR4, hits give low values 1.03 | locus YBR023C, strain chs3, hits give low values 1 | locus YBR171W, strain sec66, hits give low values 1.02 | locus YBR229C, strain ROT2, hits give low values 0.998 | locus YBR231C, strain swc5, hits give low values 1.01 | locus YBR279W, strain paf1, hits give low values 1.01 | locus YCL011C, strain gbp2, hits give low values 1 | locus YCL016C, strain dcc1, hits give low values 1 | locus YCL029C, strain bik1, hits give low values 1.01 | locus YCL061C, strain MRC1, hits give low values 1.01 | locus YCL069W, strain vba3, hits give low values 1.01 | locus YCR088W, strain abp1, hits give low values 1.02 | locus YDL005C, strain med2, hits give low values 1.01 | locus YDL035C, strain GPR1, hits give low values 1.03 | locus YDL040C, strain nat1, hits give low values 1.01 | locus YDL074C, strain BRE1, hits give low values 1.05 | locus YDL101C, strain DUN1, hits give low values 1.01 | locus YDL185W, strain tfp1, hits give low values 0.997 | locus YDL192W, strain arf1, hits give low values 1 | locus YDR001C, strain nth1, hits give low values 1.02 | locus YDR069C, strain doa4, hits give low values 0.95 | locus YDR101C, strain arx1, hits give low values 1.02 | locus YDR137W, strain rgp1, hits give low values 0.997 | locus YDR159W, strain sac3, hits give low values 1.03 | locus YDR162C, strain NBP2, hits give low values 0.993 | locus YDR195W, strain ref2 0.993 | locus YDR297W, strain sur2, hits give low values 0.998 | locus YDR318W, strain mcm21, hits give low values 1 | locus YDR334W, strain swr1, hits give low values 0.992 | locus YDR335W, strain msn5, hits give low values 1.01 | locus YDR388W, hits give low values 1 | locus YDR392W, strain spt3, hits give low values 0.998 | locus YDR502C, strain sam2, hits give low values 1.02 | locus YEL003W, strain gim4, hits give low values 1 | locus YEL037C, strain rad23, hits give low values 1.02 | locus YEL061C, strain CIN8 (second series), hits give low values 1.01 | locus YEL061C, strain CIN8, hits give low values 1.01 | locus YER015W, strain faa2, hits give low values 1.01 | locus YER016W, strain bim1, hits give low values 1.01 | locus YER110C, hits give low values 1.02 | locus YER111C, strain swi4, hits give low values 1.03 | locus YER155C, strain BEM2 (second series), hits give low values 0.995 | locus YER155C, strain BEM2, hits give low values 1.01 | locus YER167W, strain BCK2, hits give low values 1.02 | locus YFR010W, strain ubp6, hits give low values 0.965 | locus YGL078C, strain dbp3, hits give low values 1.01 | locus YGL167C, strain pmr1, hits give low values 1.01 | locus YGL173C, strain kem1, hits give low values 1 | locus YGL227W, strain vid30, hits give low values 1.02 | locus YGL240W, strain doc1, hits give low values 1.02 | locus YGL248W, strain PDE1, hits give low values 0.986 | locus YGL253W, strain hxk2, hits give low values 1.01 | locus YGR078C, strain PAC10, hits give low values 1.03 | locus YGR135W, strain pre9, hits give low values 0.997 | locus YGR252W, strain gcn5, hits give low values 0.995 | locus YHR013C, strain ard1, hits give low values 0.993 | locus YHR027C, strain rpn1, hits give low values 1.01 | locus YHR030C, strain SLT2, hits give low values 1.02 | locus YHR079C, strain IRE1 (second series), hits give low values 1.01 | locus YHR094C, strain hxt1, hits give low values 1.01 | locus YHR129C, strain ARP1, hits give low values 1.01 | locus YHR142W, strain chs7, hits give low values 0.998 | locus YHR200W, strain rpn10, hits give low values 1.01 | locus YIL066C, strain RNR3, hits give low values 0.993 | locus YIL073C, strain SPO22, hits give low values 1.03 | locus YIL125W, strain kgd1, hits give low values 1.01 | locus YIR030C, strain dcg1, hits give low values 1.01 | locus YJL092W, strain hpr5, hits give low values 1.02 | locus YJL095W, strain BCK1 (second series), hits give low values 1.01 | locus YJL095W, strain BCK1, hits give low values 1.08 | locus YJL115W, strain asf1, hits give low values 1.01 | locus YJL129C, strain trk1, hits give low values 1.04 | locus YJL134W, strain LCB3, hits give low values 1.02 | locus YJL154C, strain vps35, hits give low values 1.01 | locus YJL164C, strain tpk1, hits give low values 0.987 | locus YJL166W, strain qcr8, hits give low values 0.997 | locus YJL168C, strain set2, hits give low values 1.01 | locus YJL187C, strain SWE1 (second series), hits give low values 0.993 | locus YJL187C, strain SWE1, hits give low values 0.99 | locus YJR043C, strain POL32, hits give low values 1.01 | locus YJR075W, strain HOC1, hits give low values 1.04 | locus YKL009W, strain mrt4, hits give low values 1.03 | locus YKL068W, hits give low values 1.01 | locus YKL085W, strain MDH1 (second series), hits give low values 1.06 | locus YKL085W, strain MDH1, hits give low values 1.06 | locus YKL160W, strain elf1, hits give low values 0.998 | locus YKR001C, strain vps1, hits give low values 1.01 | locus YKR026C, strain gcn3, hits give low values 0.998 | locus YKR091W, strain srl3, hits give low values 1.01 | locus YLL001W, strain dnm1, hits give low values 1.02 | locus YLL026W, hits give low values 1.02 | locus YLL041C, strain sdh2, hits give low values 0.995 | locus YLR027C, strain aat2, hits give low values 1 | locus YLR039C, strain RIC1, hits give low values 1.16 | locus YLR058C, strain SHM2, hits give low values 1 | locus YLR102C, strain apc9, hits give low values 1.01 | locus YLR221C, strain rsa3, hits give low values 0.999 | locus YLR258W, strain gsy2, hits give low values 1.01 | locus YLR262C, strain YPT6 (second series), hits give low values 1.02 | locus YLR262C, strain YPT6, hits give low values 1.24 | locus YLR268W, strain sec22, hits give low values 0.985 | locus YLR320W, strain mms22, hits give low values 1.01 | locus YLR330W, strain CHS5, hits give low values 1.03 | locus YLR342W, strain FKS1 (second series), hits give low values 1.02 | locus YLR342W, strain FKS1, hits give low values 0.978 | locus YLR357W, strain rsc2, hits give low values 0.973 | locus YLR370C, strain arc18, hits give low values 0.997 | locus YLR371W, strain rom2, hits give low values 1 | locus YLR384C, strain iki3, hits give low values 1.02 | locus YLR418C, strain cdc73, hits give low values 1.04 | locus YML016C, strain PPZ1, hits give low values 0.999 | locus YML032C, strain rad52, hits give low values 1.01 | locus YML120C, strain ndi1, hits give low values 1.03 | locus YML124C, strain tub3, hits give low values 1.01 | locus YMR058W, strain fet3, hits give low values 0.99 | locus YMR078C, strain ctf18, hits give low values 1.02 | locus YMR125W, strain sto1, hits give low values 1.02 | locus YMR129W, hits give low values 1.01 | locus YMR205C, strain PFK2, hits give low values 1.02 | locus YMR223W, strain ubp8, hits give low values 1.01 | locus YMR231W, strain pep5, hits give low values 1 | locus YMR263W, strain SAP30, hits give low values 1.03 | locus YMR307W, strain GAS1, hits give low values 1.13 | locus YNL067W, strain RPL9B, hits give low values 1.02 | locus YNL071W, strain lat1, hits give low values 1.01 | locus YNL128W, strain TEP1, hits give low values 1.03 | locus YNL153C, strain GIM3, hits give low values 0.98 | locus YNL209W, strain ssb2, hits give low values 1.01 | locus YNL233W, strain BNI4, hits give low values 1.04 | locus YNL248C, strain rpa49, hits give low values 1 | locus YNL250W, strain rad50, hits give low values 1.01 | locus YNL271C, strain bni1, hits give low values 1.01 | locus YNL298W, strain CLA4, hits give low values 1.01 | locus YNL307C, strain MCK1, hits give low values 1.02 | locus YNL322C, strain KRE1 (second series), hits give low values 1.02 | locus YNL322C, strain KRE1, hits give low values 1.01 | locus YNR049C, strain mso1, hits give low values 1.01 | locus YNR052C, strain pop2, hits give low values 1.01 | locus YOL006C, strain TOP1, hits give low values 1.16 | locus YOL012C, strain htz1 0.762 | locus YOL147C, strain pex11, hits give low values 1.02 | locus YOR001W, strain rrp6, hits give low values 0.993 | locus YOR061W, strain CKA2, hits give low values 1 | locus YOR069W, strain VPS5, hits give low values 1.01 | locus YOR070C, strain gyp1, hits give low values 1 | locus YOR080W, strain dia2, hits give low values 1.02 | locus YOR083W, strain WHI5, hits give low values 1 | locus YOR106W, strain vam3, hits give low values 0.973 | locus YOR136W, strain idh2, hits give low values 1.02 | locus YOR144C, strain elg1, hits give low values 1.01 | locus YOR184W, strain ser1, hits give low values 1.02 | locus YOR265W, strain rbl2, hits give low values 1 | locus YOR270C, strain vph1, hits give low values 0.998 | locus YOR290C, strain snf2, hits give low values 0.981 | locus YOR316C, strain cot1, hits give low values 1.01 | locus YPL051W, strain arl3, hits give low values 0.968 | locus YPL078C, strain atp4, hits give low values 1.01 | locus YPL106C, strain sse1, hits give low values 0.983 | locus YPL240C, strain hsp82, hits give low values 1 | locus YPR119W, strain clb2, hits give low values 1.01 | locus YPR141C, strain kar3, hits give low values 1.01 | locus YPR163C, strain tif3, hits give low values 1.02 | locus YPR167C, strain met16, hits give low values 1.01 | strain wtn01, hits give low values 0.998
